Eight sequences from PMC7862700, “An all-to-all approach to the identification of sequence-specific readers for epigenetic DNA modifications on cytosine” can be followed below.

Common to all, as to experiment: DAPPL (digital affinity profiling via proximity ligation, sequencing); 10 mM Tris-HCl pH 7.5, 50 mM NaCl, 1 mM DTT, 4% glycerol, room temperature, 30 min; GST-TFs on glutathione beads, 16-mer random dsDNA library, 0.1% formaldehyde crosslink after washing; high values mean tight binding
What all share (conditions): protein: recombinant; tags: N-terminal GST; dsDNA, one strand shown

Experiment [1] has as its target T1, ERF (Homo sapiens, UniProt P50548 1-548).
T1 sequence: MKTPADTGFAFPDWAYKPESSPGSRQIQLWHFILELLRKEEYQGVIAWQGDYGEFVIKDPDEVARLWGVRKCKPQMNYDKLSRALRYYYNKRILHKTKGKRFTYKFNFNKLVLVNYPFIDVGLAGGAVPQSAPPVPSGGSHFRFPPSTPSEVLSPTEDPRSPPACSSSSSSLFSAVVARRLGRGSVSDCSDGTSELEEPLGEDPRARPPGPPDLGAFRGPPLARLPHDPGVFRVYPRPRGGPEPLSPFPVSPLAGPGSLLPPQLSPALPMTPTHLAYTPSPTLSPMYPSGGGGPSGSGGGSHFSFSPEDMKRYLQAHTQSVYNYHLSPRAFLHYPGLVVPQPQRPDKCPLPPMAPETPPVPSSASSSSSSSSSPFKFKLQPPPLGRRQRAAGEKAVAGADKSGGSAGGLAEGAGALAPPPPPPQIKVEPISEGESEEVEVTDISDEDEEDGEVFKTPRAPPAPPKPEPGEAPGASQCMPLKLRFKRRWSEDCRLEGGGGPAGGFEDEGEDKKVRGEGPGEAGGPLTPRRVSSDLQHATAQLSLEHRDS
In short, it runs like this: (§1)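 Binding signal is each hexamer's read frequency for a factor divided by its frequency in the tag-only sample. The factors were GST-fused human transcription factors from yeast, captured on glutathione beads, DNA-barcoded and pooled with that sample. Pools were incubated with 200 nmole of a random double-stranded 16-mer DNA library in Tris/NaCl/DTT/glycerol buffer at room temperature for 30 min, then washed, crosslinked with 0.1% formaldehyde, proximity-ligated with BsaI/T4 ligase (1 h, 37 °C), PCR-amplified and sequenced on an Illumina NextSeq500.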

Experiment [2] deals with T2, ETV3L (Homo sapiens, UniProt Q6ZN32 1-361).
T2 sequence: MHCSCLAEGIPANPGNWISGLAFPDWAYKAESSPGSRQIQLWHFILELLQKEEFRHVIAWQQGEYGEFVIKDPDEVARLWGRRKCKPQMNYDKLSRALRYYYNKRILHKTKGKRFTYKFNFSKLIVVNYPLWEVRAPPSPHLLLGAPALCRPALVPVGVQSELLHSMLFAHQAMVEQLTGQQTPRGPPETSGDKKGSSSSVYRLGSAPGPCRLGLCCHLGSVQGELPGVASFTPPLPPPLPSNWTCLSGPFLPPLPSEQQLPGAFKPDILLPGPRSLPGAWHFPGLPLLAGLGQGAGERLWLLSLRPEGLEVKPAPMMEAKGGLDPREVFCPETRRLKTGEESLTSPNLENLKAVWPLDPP
In short, it runs like this: as §1

Experiment [3] addresses T3, ETS2 (Homo sapiens, UniProt P15036 1-469).
T3 sequence: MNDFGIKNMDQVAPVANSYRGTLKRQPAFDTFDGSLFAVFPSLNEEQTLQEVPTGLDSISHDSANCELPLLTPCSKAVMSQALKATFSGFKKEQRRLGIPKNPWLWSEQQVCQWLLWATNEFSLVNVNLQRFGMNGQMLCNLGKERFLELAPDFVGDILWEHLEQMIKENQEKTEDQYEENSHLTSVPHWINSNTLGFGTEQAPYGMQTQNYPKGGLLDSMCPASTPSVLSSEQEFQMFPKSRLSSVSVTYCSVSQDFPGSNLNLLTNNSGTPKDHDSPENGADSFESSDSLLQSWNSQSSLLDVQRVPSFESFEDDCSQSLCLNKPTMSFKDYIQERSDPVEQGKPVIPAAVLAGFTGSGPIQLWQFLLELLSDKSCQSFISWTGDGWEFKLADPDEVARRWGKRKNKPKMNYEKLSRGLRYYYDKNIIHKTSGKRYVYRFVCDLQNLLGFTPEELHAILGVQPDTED
In short, it runs like this:
as §1

The target in experiment [4] is T4, SPDEF (Homo sapiens, UniProt O95238 1-335).
T4 sequence: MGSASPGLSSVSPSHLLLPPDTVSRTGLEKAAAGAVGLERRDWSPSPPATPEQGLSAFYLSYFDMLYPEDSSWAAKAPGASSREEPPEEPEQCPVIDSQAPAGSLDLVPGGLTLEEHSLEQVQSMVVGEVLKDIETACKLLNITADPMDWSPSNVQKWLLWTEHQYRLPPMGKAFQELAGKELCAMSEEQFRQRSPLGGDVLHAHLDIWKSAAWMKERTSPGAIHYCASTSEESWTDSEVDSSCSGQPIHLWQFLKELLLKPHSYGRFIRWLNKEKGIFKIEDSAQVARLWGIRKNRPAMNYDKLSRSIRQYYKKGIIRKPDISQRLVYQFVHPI
In short, it runs like this:
as §1

In experiment [5] the target is T5, ETV7 (Homo sapiens, UniProt Q9Y603 1-341).
T5 sequence: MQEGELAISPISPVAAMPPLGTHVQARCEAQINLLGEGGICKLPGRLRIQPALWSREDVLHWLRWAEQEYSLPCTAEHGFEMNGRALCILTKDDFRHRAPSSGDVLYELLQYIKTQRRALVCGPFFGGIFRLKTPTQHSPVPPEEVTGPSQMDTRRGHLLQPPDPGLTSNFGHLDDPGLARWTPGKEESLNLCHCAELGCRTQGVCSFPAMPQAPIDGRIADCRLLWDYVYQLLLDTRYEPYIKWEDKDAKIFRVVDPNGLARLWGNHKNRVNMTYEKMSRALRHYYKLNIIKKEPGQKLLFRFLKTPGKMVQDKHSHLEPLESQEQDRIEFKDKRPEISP
In short, it runs like this: as §1

Experiment [6] concerns the target T6, ELF5 (Homo sapiens, UniProt Q9UKW6-2 1-255).
T6 sequence: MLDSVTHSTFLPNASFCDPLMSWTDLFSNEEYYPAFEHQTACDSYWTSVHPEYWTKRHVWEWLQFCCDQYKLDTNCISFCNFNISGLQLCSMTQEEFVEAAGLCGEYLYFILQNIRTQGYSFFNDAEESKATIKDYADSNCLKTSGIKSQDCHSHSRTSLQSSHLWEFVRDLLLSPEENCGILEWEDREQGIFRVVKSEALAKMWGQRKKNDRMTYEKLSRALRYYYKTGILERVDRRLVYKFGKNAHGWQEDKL
In short, it runs like this:
as §1

For experiment [7], the target named is T7, ETV3 (Homo sapiens, UniProt P41162-2 1-143).
T7 sequence: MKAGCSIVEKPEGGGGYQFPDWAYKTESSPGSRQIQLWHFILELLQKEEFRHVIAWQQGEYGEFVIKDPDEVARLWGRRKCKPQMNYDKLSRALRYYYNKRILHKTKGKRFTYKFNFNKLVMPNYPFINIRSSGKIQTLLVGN
The essentials:
as §1

The target in experiment [8] is ETV6 (Homo sapiens, UniProt P41212 1-452). The essentials:
as §1

Chain of ETV6 (P41212 whole entry): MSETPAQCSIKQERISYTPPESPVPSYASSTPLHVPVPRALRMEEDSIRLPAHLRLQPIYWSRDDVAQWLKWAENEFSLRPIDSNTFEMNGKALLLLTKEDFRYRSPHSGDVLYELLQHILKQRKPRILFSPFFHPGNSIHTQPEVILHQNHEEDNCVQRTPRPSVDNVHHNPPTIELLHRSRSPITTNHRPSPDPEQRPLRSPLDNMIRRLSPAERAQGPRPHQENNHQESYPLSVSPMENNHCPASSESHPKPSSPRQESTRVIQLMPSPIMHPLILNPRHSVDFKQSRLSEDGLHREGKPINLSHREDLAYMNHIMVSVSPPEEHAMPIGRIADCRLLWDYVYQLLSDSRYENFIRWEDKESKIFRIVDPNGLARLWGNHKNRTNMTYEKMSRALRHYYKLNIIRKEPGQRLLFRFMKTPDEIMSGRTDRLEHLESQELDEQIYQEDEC

For GCTGTT, the binding signal in experiment [1] is 1.08 fold enrichment (6-mer frequency, TF over GST control); in experiment [2] it was 1.1 fold enrichment (6-mer frequency, TF over GST control); in experiment [3], 1.09 fold enrichment (6-mer frequency, TF over GST control); in experiment [4] it was 1.08 fold enrichment (6-mer frequency, TF over GST control); in experiment [5], 1.21 fold enrichment (6-mer frequency, TF over GST control); in experiment [6] it was 1.04 fold enrichment (6-mer frequency, TF over GST control). The binding signal in experiment [7] is 1.15 fold enrichment (6-mer frequency, TF over GST control); in experiment [8], 1.03 fold enrichment (6-mer frequency, TF over GST control).
For the sequence CTATGT, the binding signal in experiment [1] was 1.08 fold enrichment (6-mer frequency, TF over GST control); in experiment [2] it was 1.06 fold enrichment (6-mer frequency, TF over GST control); in experiment [3], 1.16 fold enrichment (6-mer frequency, TF over GST control); in experiment [4], 1.12 fold enrichment (6-mer frequency, TF over GST control); in experiment [5], 1.3 fold enrichment (6-mer frequency, TF over GST control); in experiment [6], 1.1 fold enrichment (6-mer frequency, TF over GST control). Also, the binding signal in experiment [7] was 1.15 fold enrichment (6-mer frequency, TF over GST control).
On to TTTGTG, for which the binding signal in experiment [1] is 1.23 fold enrichment (6-mer frequency, TF over GST control); in experiment [2] it was 1.12 fold enrichment (6-mer frequency, TF over GST control); in experiment [3] it was 1.11 fold enrichment (6-mer frequency, TF over GST control); in experiment [4] it was 1.23 fold enrichment (6-mer frequency, TF over GST control); in experiment [5], 1.2 fold enrichment (6-mer frequency, TF over GST control); in experiment [6], 1.18 fold enrichment (6-mer frequency, TF over GST control). Besides, the binding signal in experiment [7] was 1.13 fold enrichment (6-mer frequency, TF over GST control); in experiment [8], 1.14 fold enrichment (6-mer frequency, TF over GST control).
Regarding TCGCGC, the binding signal in experiment [1] is 1.12 fold enrichment (6-mer frequency, TF over GST control); in experiment [2] it was 1.02 fold enrichment (6-mer frequency, TF over GST control); in experiment [3], 1.12 fold enrichment (6-mer frequency, TF over GST control); in experiment [4], 1.14 fold enrichment (6-mer frequency, TF over GST control); in experiment [5], 1.23 fold enrichment (6-mer frequency, TF over GST control); in experiment [6], 1.03 fold enrichment (6-mer frequency, TF over GST control).
As to ATGTGG, the binding signal is 1.15 fold enrichment (6-mer frequency, TF over GST control) in experiment [1]; 1.16 fold enrichment (6-mer frequency, TF over GST control) in experiment [2]; 1.18 fold enrichment (6-mer frequency, TF over GST control) in experiment [3]; 1.05 fold enrichment (6-mer frequency, TF over GST control) in experiment [4]; 1.08 fold enrichment (6-mer frequency, TF over GST control) in experiment [5]; 1.15 fold enrichment (6-mer frequency, TF over GST control) in experiment [6]. Further, the binding signal was 1.19 fold enrichment (6-mer frequency, TF over GST control) in experiment [7] and 1.2 fold enrichment (6-mer frequency, TF over GST control) in experiment [8].
GCGACC: the binding signal in experiment [1] is 1.13 fold enrichment (6-mer frequency, TF over GST control); in experiment [2] it was 1.14 fold enrichment (6-mer frequency, TF over GST control); in experiment [3] it was 1.19 fold enrichment (6-mer frequency, TF over GST control); in experiment [4], 1.14 fold enrichment (6-mer frequency, TF over GST control); in experiment [5], 1.06 fold enrichment (6-mer frequency, TF over GST control); in experiment [6], 1.1 fold enrichment (6-mer frequency, TF over GST control). Moreover, the binding signal is 1.1 fold enrichment (6-mer frequency, TF over GST control) in experiment [7] and 1.08 fold enrichment (6-mer frequency, TF over GST control) in experiment [8].
As for CCAACA, the binding signal in experiment [1] is 1.05 fold enrichment (6-mer frequency, TF over GST control); in experiment [2], 1.01 fold enrichment (6-mer frequency, TF over GST control); in experiment [3] it was 1.03 fold enrichment (6-mer frequency, TF over GST control); in experiment [4] it was 1.06 fold enrichment (6-mer frequency, TF over GST control); in experiment [5] it was 1.05 fold enrichment (6-mer frequency, TF over GST control); in experiment [6], 1.01 fold enrichment (6-mer frequency, TF over GST control). Further, the binding signal in experiment [7] is 1.1 fold enrichment (6-mer frequency, TF over GST control).
Turning to TGCACG, the binding signal in experiment [1] was 1.11 fold enrichment (6-mer frequency, TF over GST control); in experiment [2], 1.1 fold enrichment (6-mer frequency, TF over GST control); in experiment [3], 1.15 fold enrichment (6-mer frequency, TF over GST control); in experiment [4] it was 1.11 fold enrichment (6-mer frequency, TF over GST control); in experiment [5], 1.19 fold enrichment (6-mer frequency, TF over GST control); in experiment [6], 1.02 fold enrichment (6-mer frequency, TF over GST control). Further, the binding signal in experiment [7] is 1.13 fold enrichment (6-mer frequency, TF over GST control); in experiment [8] it was 1.06 fold enrichment (6-mer frequency, TF over GST control).
